Experimental data reported in PubChem BioAssay.
Results filed as inconclusive are left out. Activity calls are given as the source filed them. Unless noted, the rule behind the calls is not given here.

What was measured:
[1] = liver-stage malaria parasite load reduction – cell-based, known kinase inhibitor set, luminescence, hepatoma host viability (AID 624392); details: Plasmodium liver stage in hepatoma cells, luciferase luminescence, concentration not given here; liver cell % of control: measured here: host liver cell viability; parasite % of control: stronger effect = lower value;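 note: infected cells incubated roughly two days before readout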
[2] = altered dexamethasone sensitivity, NF-kB reporter, cell-based, luciferase, IL-1B stimulus (AID 624486); details: IL-1B + dexamethasone, luminescence; percent of negative control (+Dex): actives lie on both sides, concentration not given here; z-score: measured here: IL-1B alone, no Dex;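 for percent of negative control (+Dex): 100% = mean signal of vehicle control wells on the plate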
[3] = C. elegans survival during P. aeruginosa infection – whole organism (AID 651566);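 note: tested at 14 µM; sign flipped so higher z means a lower ratio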; details: C. elegans killed by P. aeruginosa, survival ratio
[4] = pro-inflammatory signaling induction in mouse macrophages – cell-based, murine, luminescence (AID 652131); details: murine macrophage pro-inflammatory reporter, stronger effect = higher value
[5] = target: Cellular tumor antigen p53 (Homo sapiens) (UniProt P04637); test: GFP-p53 level modulators in HPV16+ cells – imaging, known kinase inhibitor set, EGFP/DsRed ratio (AID 1053116); details: GFP-p53 stability, stronger effect = higher value; EGFP object count: measured here: GFP-p53 positive objects count;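 note: cells exposed to compounds for 24 h at 37 °C before reading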
Cellular tumor antigen p53 (Homo sapiens), sequence (P04637 whole entry, looked up): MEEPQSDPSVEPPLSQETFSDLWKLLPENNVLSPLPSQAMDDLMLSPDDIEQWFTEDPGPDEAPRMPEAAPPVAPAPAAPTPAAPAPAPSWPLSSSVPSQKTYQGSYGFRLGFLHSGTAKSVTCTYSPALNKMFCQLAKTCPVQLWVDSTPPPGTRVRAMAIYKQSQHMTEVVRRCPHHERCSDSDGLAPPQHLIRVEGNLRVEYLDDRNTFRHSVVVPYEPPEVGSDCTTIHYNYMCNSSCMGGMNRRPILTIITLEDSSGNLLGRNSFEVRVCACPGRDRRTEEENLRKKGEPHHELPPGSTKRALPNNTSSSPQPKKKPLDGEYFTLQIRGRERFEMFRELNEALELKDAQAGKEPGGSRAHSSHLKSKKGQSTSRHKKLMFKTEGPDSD

[6] = inducers of IRF3 signaling, differentiated THP-1 – cell-based, PMA-stimulated THP-1, luminescence (AID 1053176); details: PMA-differentiated THP-1, IRF3 reporter luminescence; stronger effect = higher value
[7] = MELAS cybrid and Rieske KO viability enhancers – cell-based, MELAS cybrids, Rieske KO mouse fibroblasts, CellTiter-Glo, primary screen (AID 1508586;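 active = mean z-score across replicates of 1.96 or higher in either the MELAS or the Rieske mutant cell line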;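 note: z relative to plate mean and SD of compound and empty wells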); details: low glucose
[8] = viability loss in pontine glioma line – cell-based, SU-DIPG-XVII, MIPE5.0, CellTiter-Glo, qHTS, dose response (AID 1347060; cut-off not given, nearly all actives have AC50 up to about 26 µM;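 note: cells exposed to compound for 48 hours before viability readout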); details: CellTiter-Glo ATP luminescence
[9] = viability loss in pontine glioma line – cell-based, SU-DIPG-XXV, MIPE5.0, CellTiter-Glo, qHTS, dose response (AID 1347065; cut-off not given, nearly all actives have AC50 up to about 26 µM;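 note: cells exposed to compound for 48 hours before ATP readout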); details: CellTiter-Glo ATP luminescence
[10] = JHH-DIPG-1 glioma cell viability, MIPE5.0 library, CellTiter-Glo luminescence, qHTS (AID 1347067; cut-off not given, nearly all actives have AC50 up to about 26 µM;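 note: cells exposed to compound for 48 hours before readout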); details: JHH-DIPG-1 glioma viability, CellTiter-Glo ATP luminescence
[11] = MELAS cybrid survival, CellTiter-Glo 48 h, stronger effect = higher value
[12] = Rieske KO mouse fibroblast survival, CellTiter-Glo 72 h

| Structure (SMILES) | liver cell % of control [1] | parasite % of control [1] | percent of negative control (+Dex) [2] | z-score [2] | z-score [3] | z-score [4] | EGFP object count [5] | EGFP/DsRed ratio [5] | fraction signal [6] | z-score [7, 11] | z-score [7, 12] | AC50 [8] | AC50 [9] | AC50 [10] |
| --- | --- | --- | --- | --- | --- | --- | --- | --- | --- | --- | --- | --- | --- | --- |
| COc1cc(Nc2nccc(Nc3ccc4c(C)[nH]nc4c3)n2)cc(OC)c1OC | 142% | 247% (inactive) | 68% (inactive) | -1.93 | -0.535 (inactive) | 2.91 (inactive) | 2 | 0.0182 (inactive) | -0.01 (inactive) | -0.786 | 5.33 |  |  |  |
| NS(=O)(=O)c1ccc(N=Nc2c(O)[nH]c3ccc(Cl)cc23)cc1 | 91.6% | 111% (inactive) | 112% (inactive) | 0.905 | 0.005 (inactive) | 0.24 (inactive) | 6.5 | 0.227 (inactive) | 0.0005 (inactive) | 1.43 (inactive) | -0.311 |  |  |  |
| O=C1NC(=O)C(c2cccc(Cl)c2)=C1Nc1ccc(Cl)c(C(=O)O)c1 | 102% | 122% (inactive) | 96.5% (inactive) | 0.205 | -0.33 (inactive) | -0.043 (inactive) | 2.5 | 0.103 (inactive) | 0 (inactive) | -0.755 (inactive) | -0.327 |  |  |  |
| COc1ccc(-c2oc3ncnc(N)c3c2-c2ccc(NC(=O)Nc3cc(C(F)(F)F)ccc3F)cc2)cc1 | 50% | 186% (inactive) | 93.5% (inactive) | -2.24 | 0.785 (inactive) | -0.472 (inactive) | 6 | 0.0596 (inactive) | 0.007 (inactive) | -1.1 (inactive) | -0.0748 | 3.72 µM (active) | 1.66 µM (active) | 9.34 µM (active) |
| Cc1ccc(C(=O)NC(C)C)cc1-c1ccc(C(=O)NCC2CC2)cc1 | 90% | 124% (inactive) | 94.5% (inactive) | 1.18 | 0.505 (inactive) | 0.198 (inactive) | 3 | 0.0297 (inactive) | -0.008 (inactive) | 0.0329 (inactive) | 0.189 |  |  |  |
| CS(=O)(=O)Nc1cccc(-c2ccc3c(NC(=O)C4CC4)n[nH]c3c2)c1 | 89.6% | 233% (inactive) | 96% (inactive) | 0.535 | 0.185 (inactive) | -0.214 (inactive) | 7 | 0.137 (inactive) | -0.0065 (inactive) | -0.446 (inactive) | -0.47 |  |  |  |
| Nc1ncc(-c2cccc(S(N)(=O)=O)c2)c2scc(-c3ccc(F)c(Cl)c3)c12 | 86.2% | 63% (inactive) | 101% (inactive) | -0.045 | 0.425 (inactive) | 0.178 (inactive) | 7 | 0.225 (inactive) | -0.008 (inactive) | -0.767 (inactive) | -0.224 |  |  |  |
| CN1CCN(C(=O)c2ccc(NC(=O)Nc3ccc(N(C)c4ccnc(Nc5ccc(CS(C)(=O)=O)cc5)n4)cc3)cc2)CC1 | 86.4% | 77.1% (inactive) | 85.5% (inactive) | -0.585 | 0.175 (inactive) | 4.5 (inactive) | 2 | 0.13 (inactive) | -0.0115 (inactive) | 0.142 (inactive) | 0.134 |  |  |  |
| COc1ccc(-c2nn3ncccc3c2-c2ccnc(Nc3ccc(F)c(F)c3)n2)cc1 | 177% | 16.9% (inactive) | 75.5% (inactive) | -0.785 | 1.61 (inactive) | -0.312 (inactive) | 4.5 | 0.039 (inactive) | 0.0025 (inactive) | 1.01 (inactive) | -0.0344 |  |  |  |
| CS(=O)(=O)CCNCc1ccc(-c2ccc3ncnc(Nc4ccc(OCc5cccc(F)c5)c(C(F)(F)F)c4)c3c2)o1 | 105% | 99.7% (inactive) | 106% (inactive) | 1.84 | 0.48 (inactive) | -0.873 (inactive) | 1 | 0.00783 (inactive) | -0.0125 (inactive) | -0.506 (inactive) | -0.463 |  |  |  |
| COc1ccc(-c2coc3ncnc(N)c23)cc1 | 92.2% | 116% (inactive) | 84% (inactive) | -0.765 | 0.065 (inactive) | -0.443 (inactive) | 4 | 0.227 (inactive) | 0.002 (inactive) | -0.507 (inactive) | -0.245 |  |  |  |
| CS(=O)(=O)CCNCc1ccc(-c2ccc3ncnc(Nc4ccc(OCc5ccccc5)c(C(F)(F)F)c4)c3c2)o1 | 107% | 128% (inactive) | 91.5% (inactive) | -0.11 | -1.4 (inactive) | 0.401 (inactive) | 6 | 0.123 (inactive) | -0.0055 (inactive) | 0.000746 (inactive) | -0.326 |  |  |  |
| COC(=O)Nc1nc2ccc(Oc3cccc(NC(=O)Nc4cc(C(F)(F)F)ccc4F)c3)cc2[nH]1 | 103% | 148% (inactive) | 104% (inactive) | 2.25 | 1.03 (inactive) | 4.52 (inactive) | 4 | 0.18 (inactive) | -0.0045 (inactive) | -0.76 (inactive) | 0.691 |  |  |  |
| Cc1ccc2c(-c3ccnc(Nc4ccccc4)n3)c(-c3ccc(F)cc3)nn2n1 | 152% | 12.5% (active) | 81% (inactive) | -1.78 | 0.225 (inactive) | -0.658 (inactive) | 6 | 0.152 (inactive) | -0.0025 (inactive) | 0.41 (inactive) | -0.16 |  |  |  |
